# Data published in the supplement of paper PMC10849652.
# The full data set covers some 8,800 targets. This sample favours those with a hit. About 0.5% of all pairs of compound and target were hits. A number with no mark means an inactive call.
# Tests used:
# Assay in all cases: log2 fold change, soluble protein after heating vs DMSO (PISA); higher = thermal stabilisation; K562 lysate, 10 uM; active = over 0.2 and 3.5 SD of the protein, either way, in both replicates (recomputed)
# nilotinib = compound: Cc1cn(-c2cc(NC(=O)c3ccc(C)c(Nc4nccc(-c5cccnc5)n4)c3)cc(C(F)(F)F)c2)cn1 [nilotinib]
# Summary of the method: (§1)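 Thermal stability, expressed as log-two fold change relative to solvent controls, is given from duplicates. Crude K562 extract in PBS pH 7.4 with 1 mM MgCl2, at 1 mg/mL protein, was treated with 10 μM compound for 30 min and heated in aliquots for 3 min across 48°C-58°C. After pooling, adjustment to 0.5% NP-40 at 4°C and centrifugation at 21,000xg for 90 min, supernatant protein was measured by TMTpro 16plex LC-MS/MS with channel sums equalised.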
# [1] = compound: Cc1nc(Nc2n[nH]c3c2CN(C(=O)N[C@H](CN(C)C)c2ccccc2)C3(C)C)c2sccc2n1
# Summary of the method: as §1
# [2] = compound: Cc1ncc(-c2ccnc(Nc3ccc(S(C)(=O)=O)cc3)n2)n1C(C)C
# Summary of the method: as §1
# quisinostat = compound: Cn1cc(CNCC2CCN(c3ncc(C(=O)NO)cn3)CC2)c2ccccc21 [quisinostat]
# Summary of the method: as §1
# tipifarnib = compound: Cn1cncc1[C@@](N)(c1ccc(Cl)cc1)c1ccc2c(c1)c(-c1cccc(Cl)c1)cc(=O)n2C [tipifarnib]
# Summary of the method: as §1
# [3] = compound: NC(=O)Nc1cc(-c2cccc(F)c2)sc1C(=O)N[C@H]1CCCNC1
# Summary of the method: as §1
# [4] = compound: NC(=O)c1cnc(N[C@@H]2CCCC[C@@H]2N)nc1Nc1cccc(-n2nccn2)c1
# Summary of the method: as §1
# [5] = compound: NC1(c2ccc(-c3nc4ccn5c(=O)[nH]nc5c4cc3-c3ccccc3)cc2)CCC1
# Summary of the method: as §1
# [6] = compound: NCC(=O)Nc1ccc(-n2nc(C(F)(F)F)cc2-c2ccc3c(ccc4ccccc43)c2)cc1
# Summary of the method: as §1
# vorinostat = compound: O=C(CCCCCCC(=O)Nc1ccccc1)NO [vorinostat]
# Summary of the method: as §1
# silmitasertib = compound: O=C(O)c1ccc2c(c1)nc(Nc1cccc(Cl)c1)c1ccncc12 [silmitasertib]
# Summary of the method: as §1
# [7] = compound: O=C1NC(=O)C(c2cnc3ccccn23)=C1c1cn2c3c(cc(F)cc13)CN(C(=O)N1CCCCC1)CC2
# Summary of the method: as §1
# entospletinib = compound: c1cn2cc(-c3ccc4cn[nH]c4c3)nc(Nc3ccc(N4CCOCC4)cc3)c2n1 [entospletinib]
# Summary of the method: as §1
# dasatinib = compound: Cc1nc(Nc2ncc(C(=O)Nc3c(C)cccc3Cl)s2)cc(N2CCN(CCO)CC2)n1 [dasatinib]
# Summary of the method: as §1
# [8] = compound: Cn1cc(-c2ccc3c(c2)CCN3C(=O)Cc2cccc(C(F)(F)F)c2)c2c(N)ncnc21
# Summary of the method: as §1
# UniProt O43399, sequence (O43399 whole entry, looked up): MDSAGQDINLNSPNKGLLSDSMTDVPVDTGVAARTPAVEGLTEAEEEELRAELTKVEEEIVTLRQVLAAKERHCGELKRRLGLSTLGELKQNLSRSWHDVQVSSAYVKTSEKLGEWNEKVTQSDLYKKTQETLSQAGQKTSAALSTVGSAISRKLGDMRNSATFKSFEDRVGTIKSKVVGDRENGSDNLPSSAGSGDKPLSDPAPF
# UniProt Q9UKE5, sequence (Q9UKE5 whole entry, looked up): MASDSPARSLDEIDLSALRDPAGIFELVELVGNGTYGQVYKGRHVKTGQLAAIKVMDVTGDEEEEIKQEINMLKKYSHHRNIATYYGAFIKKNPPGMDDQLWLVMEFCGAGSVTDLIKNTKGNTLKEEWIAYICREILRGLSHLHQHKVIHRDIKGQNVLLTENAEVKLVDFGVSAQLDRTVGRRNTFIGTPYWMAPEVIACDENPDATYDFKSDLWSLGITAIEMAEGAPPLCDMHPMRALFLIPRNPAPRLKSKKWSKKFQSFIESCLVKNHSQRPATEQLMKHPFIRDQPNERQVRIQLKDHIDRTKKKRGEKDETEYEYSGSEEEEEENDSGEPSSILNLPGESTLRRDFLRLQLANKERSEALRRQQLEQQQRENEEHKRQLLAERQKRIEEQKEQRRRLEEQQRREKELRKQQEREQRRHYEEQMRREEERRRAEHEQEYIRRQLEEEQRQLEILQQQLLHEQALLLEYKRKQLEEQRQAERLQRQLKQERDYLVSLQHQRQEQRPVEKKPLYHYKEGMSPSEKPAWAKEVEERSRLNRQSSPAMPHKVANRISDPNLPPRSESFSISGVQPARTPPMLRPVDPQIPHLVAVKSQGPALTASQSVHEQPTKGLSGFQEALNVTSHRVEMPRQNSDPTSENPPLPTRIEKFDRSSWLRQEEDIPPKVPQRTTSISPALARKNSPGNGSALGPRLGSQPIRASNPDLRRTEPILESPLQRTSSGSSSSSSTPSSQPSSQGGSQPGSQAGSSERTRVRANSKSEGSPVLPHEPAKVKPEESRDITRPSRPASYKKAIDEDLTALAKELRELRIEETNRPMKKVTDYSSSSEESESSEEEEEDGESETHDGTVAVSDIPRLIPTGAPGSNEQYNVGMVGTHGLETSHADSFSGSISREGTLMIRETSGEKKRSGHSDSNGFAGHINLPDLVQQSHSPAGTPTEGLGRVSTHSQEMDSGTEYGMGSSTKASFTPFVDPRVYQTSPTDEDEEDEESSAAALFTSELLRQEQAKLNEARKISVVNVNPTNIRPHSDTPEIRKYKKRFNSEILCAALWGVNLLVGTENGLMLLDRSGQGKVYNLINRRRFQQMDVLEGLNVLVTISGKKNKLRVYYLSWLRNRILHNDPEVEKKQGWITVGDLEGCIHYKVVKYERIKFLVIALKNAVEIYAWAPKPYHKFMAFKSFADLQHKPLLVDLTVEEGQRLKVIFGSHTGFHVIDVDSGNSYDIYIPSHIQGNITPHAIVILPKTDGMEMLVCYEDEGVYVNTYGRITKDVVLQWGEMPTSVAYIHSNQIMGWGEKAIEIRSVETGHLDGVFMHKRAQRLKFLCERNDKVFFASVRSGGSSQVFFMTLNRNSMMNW
# UniProt P06753, sequence (P06753 whole entry, looked up): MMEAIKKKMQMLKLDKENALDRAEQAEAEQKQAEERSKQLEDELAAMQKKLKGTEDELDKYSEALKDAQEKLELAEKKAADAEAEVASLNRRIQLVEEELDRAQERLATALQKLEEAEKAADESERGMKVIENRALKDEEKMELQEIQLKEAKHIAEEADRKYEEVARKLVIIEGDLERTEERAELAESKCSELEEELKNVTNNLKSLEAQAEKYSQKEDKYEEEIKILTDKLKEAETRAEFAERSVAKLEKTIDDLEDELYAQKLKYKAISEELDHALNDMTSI
# UniProt Q96LJ8, sequence (Q96LJ8 whole entry, looked up): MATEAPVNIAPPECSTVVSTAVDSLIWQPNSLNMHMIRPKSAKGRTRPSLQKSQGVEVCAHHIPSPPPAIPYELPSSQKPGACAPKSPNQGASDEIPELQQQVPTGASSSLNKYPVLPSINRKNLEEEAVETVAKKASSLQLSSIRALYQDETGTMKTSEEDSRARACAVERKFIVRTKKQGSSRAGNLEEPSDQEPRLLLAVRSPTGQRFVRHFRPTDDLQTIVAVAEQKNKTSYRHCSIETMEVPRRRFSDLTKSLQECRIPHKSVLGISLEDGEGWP
# UniProt Q53S58, sequence (Q53S58 whole entry, looked up): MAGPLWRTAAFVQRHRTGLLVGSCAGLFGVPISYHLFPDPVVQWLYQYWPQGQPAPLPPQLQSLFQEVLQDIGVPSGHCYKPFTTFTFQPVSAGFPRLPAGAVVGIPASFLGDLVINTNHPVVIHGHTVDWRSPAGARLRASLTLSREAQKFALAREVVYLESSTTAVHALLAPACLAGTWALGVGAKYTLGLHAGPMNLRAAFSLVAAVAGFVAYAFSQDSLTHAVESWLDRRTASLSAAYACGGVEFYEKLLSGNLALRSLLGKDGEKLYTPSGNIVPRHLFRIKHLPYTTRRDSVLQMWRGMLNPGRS
# UniProt P10646, sequence (P10646 whole entry, looked up): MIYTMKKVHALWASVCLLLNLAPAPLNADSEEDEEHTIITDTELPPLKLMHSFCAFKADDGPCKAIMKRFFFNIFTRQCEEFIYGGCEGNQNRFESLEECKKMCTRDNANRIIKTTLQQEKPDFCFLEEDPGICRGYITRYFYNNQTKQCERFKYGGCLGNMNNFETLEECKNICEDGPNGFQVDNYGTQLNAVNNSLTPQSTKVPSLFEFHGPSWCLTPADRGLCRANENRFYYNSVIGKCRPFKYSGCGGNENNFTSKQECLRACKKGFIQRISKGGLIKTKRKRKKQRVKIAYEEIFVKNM
# UniProt Q96BZ9, sequence (Q96BZ9 whole entry, looked up): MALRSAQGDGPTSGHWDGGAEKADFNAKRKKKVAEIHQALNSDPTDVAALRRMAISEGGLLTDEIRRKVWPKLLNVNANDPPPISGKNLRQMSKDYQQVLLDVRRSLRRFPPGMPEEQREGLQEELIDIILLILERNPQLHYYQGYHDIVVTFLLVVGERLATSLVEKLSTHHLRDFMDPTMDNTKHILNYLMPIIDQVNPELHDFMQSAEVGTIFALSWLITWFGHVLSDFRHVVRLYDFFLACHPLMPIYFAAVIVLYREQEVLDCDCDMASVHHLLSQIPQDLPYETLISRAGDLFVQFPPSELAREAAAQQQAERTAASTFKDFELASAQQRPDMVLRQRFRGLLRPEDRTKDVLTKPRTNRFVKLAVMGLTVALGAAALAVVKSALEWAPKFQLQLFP
# UniProt Q6P9G4, sequence (Q6P9G4 whole entry, looked up): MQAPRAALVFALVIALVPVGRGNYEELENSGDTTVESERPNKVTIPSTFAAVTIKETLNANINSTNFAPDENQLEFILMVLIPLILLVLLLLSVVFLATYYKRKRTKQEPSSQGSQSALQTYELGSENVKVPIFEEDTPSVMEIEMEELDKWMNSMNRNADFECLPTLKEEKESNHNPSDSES
# UniProt Q8NDZ6, sequence (Q8NDZ6 whole entry, looked up): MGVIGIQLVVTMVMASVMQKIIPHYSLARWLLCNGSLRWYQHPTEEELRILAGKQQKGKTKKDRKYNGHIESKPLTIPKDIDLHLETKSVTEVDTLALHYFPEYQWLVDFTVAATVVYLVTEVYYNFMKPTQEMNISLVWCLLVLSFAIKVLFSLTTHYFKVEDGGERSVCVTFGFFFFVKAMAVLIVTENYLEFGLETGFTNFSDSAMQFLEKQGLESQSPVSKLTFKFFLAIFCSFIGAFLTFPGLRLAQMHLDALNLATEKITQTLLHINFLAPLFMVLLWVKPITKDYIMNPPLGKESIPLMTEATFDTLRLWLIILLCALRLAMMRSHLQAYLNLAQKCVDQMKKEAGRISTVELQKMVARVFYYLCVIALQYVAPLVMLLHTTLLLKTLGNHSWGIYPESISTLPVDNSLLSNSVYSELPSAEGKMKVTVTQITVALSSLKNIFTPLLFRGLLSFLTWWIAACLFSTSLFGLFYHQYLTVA
# UniProt Q8TDI8, sequence (Q8TDI8 whole entry, looked up): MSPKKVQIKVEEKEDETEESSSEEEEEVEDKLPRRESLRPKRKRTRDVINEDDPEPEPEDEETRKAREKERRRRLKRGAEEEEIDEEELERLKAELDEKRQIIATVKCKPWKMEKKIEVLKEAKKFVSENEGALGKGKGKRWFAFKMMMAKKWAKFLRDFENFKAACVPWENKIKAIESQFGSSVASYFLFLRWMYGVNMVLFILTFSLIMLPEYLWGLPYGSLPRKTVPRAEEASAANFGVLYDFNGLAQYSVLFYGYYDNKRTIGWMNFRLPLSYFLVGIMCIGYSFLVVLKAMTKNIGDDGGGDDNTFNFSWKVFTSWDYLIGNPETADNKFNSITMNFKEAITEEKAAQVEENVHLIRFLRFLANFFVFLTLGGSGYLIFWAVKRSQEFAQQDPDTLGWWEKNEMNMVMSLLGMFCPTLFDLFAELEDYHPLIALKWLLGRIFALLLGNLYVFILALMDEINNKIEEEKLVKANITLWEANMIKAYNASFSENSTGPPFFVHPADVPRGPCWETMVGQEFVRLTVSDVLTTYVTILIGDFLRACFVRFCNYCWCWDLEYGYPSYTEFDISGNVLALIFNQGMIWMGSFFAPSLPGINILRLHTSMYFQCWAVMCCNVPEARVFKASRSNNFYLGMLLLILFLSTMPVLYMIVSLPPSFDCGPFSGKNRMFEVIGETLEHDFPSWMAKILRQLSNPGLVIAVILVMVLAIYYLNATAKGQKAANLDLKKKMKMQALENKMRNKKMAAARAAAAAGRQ
# UniProt P62328, sequence (P62328 whole entry, looked up): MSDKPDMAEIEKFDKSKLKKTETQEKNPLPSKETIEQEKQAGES
Target,log2 fold change (nilotinib),log2 fold change [1],log2 fold change [2],log2 fold change (quisinostat),log2 fold change (tipifarnib),log2 fold change [3],log2 fold change [4],log2 fold change [5],log2 fold change [6],log2 fold change (vorinostat),log2 fold change (silmitasertib),log2 fold change [7],log2 fold change (entospletinib),log2 fold change (dasatinib),log2 fold change [8]
TMC1 (UniProt Q8TDI8),-0.073,-0.049,-0.28,-0.552 (active),0.015,-0.058,-0.006,0,0.015,-0.121,0.02,-0.337,0.012,,
TFPI (UniProt P10646),-0.076,0.04,-0.035,-0.088,-0.025,-0.067,0.035,0.02,0.067,0.106,0.01,-0.063,-0.057,,
TBC1D20 isoform 3 (UniProt Q96BZ9),,,,-0.021,,0.067,-0.072,-0.006,-0.118,0.088,-0.013,0.058,0.02,0.027,-0.053
TMEM161B (UniProt Q8NDZ6),0.419 (active),-0.014,0.053,-0.07,-0.117,0.046,-0.005,-0.064,-0.084,0.225,0,0.019,-0.026,,
TUBB6 (UniProt K7ES63),-0.051,0.112,-0.155,-0.267,0.08,0.049,0.08,-0.008,-0.062,-0.414,0.013,-0.164,-0.11,,
TLE3 (UniProt H0YL70),,,,,,,,,,,,,,0.077,0.05
TMEM177 (UniProt Q53S58),,,,-0.018,,0.036,0.029,0.067,-0.183,-0.012,-0.035,0.034,0.005,,
"UBAP2, A0A0D9SFI5",,,,0.151,,0.111,,,,,,-0.094,,,
UBXN10 (UniProt Q96LJ8),,,,-0.028,,0.035,0.078,0.014,-0.018,-0.321 (active),-0.005,-0.002,0,-0.007,0.008
TXNRD2 isoform 3 (UniProt Q9NNW7),,,,,,,,-0.228,,-0.94 (active),-0.194,,,,
UBR4 isoform 4 (UniProt Q5T4S7),,,,,,,-0.078,0.049,-0.145,-0.792 (active),-0.004,,0.205,-0.083,-0.158
TFPI isoform 2 (UniProt P10646),,,,-0.087,,0.082,,,0.184,,,0.019,,,
TNIK isoform 5 (UniProt Q9UKE5),,,,-0.218,,0.539 (active),0.019,,,,,-0.134,,0.187,0.019
TMSB4X (UniProt P62328),-0.105,-0.107,0.115,-0.024,-0.071,0.263,-0.027,0,,0.103,-0.076,0.219,-0.158,,
TPD52L2 isoform 3 (UniProt O43399),0.055,0.035,0.008,,0.134,,,0.074,,0.258,-0.058,,,,
TMEM154 (UniProt Q6P9G4),,,,0.103,,-0.101,,,,,,0.008,-0.056,0.058,0.07
TCF3 (UniProt X6REB3),,,,,,,,,-0.257,,,,,,
TPM3 isoform 3 (UniProt P06753),,,,0.112,,-0.09,0.001,-0.035,-0.111,0.048,-0.047,-0.15,-0.024,0.05,0.106
